Our source for the z-score values is PubChem BioAssay.

Unmarked numbers belong to inactive results. Active and inactive are the calls of the source.

The experiment can be described thus: plasmodial surface anion channel blockers, osmotic lysis – cell-based, P. falciparum Indochina, OD700, 1 h, primary screen (AID 1154). The settings on record: P. falciparum Indochina infected RBC osmotic lysis, higher = more signal, called active from +8 up or from −8 down.
Regarding `COc1cc2c(cc1O)C(C1CC1)N(Cc1cc3c(cc1Br)OCO3)CC2` (stereo not given), the z-score was 9.09 (active).
As for `C=C(CCCC)C(=O)CC[C@H](OC(C)=O)c1cccc(OCCO)c1`, the z-score was 5.27.
In the case of `C=CC[C@]1(C(=O)N2CCCCC2)N=C(c2ccc(OCCCO)cc2)O[C@H]1c1ccccc1` it was 18.8 (active); in that of `COCCOC(=O)N1C(=O)[C@@]2(c3cc(C#CCCO)ccc31)[C@H](C(=O)N1CCN(c3ncccn3)CC1)[C@H]1C(=O)O[C@H](c3ccccc3)[C@H](c3ccccc3)N1[C@@H]2c1ccccc1OCCO`, 2.63; in that of `COCCOC(=O)N1C(=O)[C@@]2(c3cc(C#CCCO)ccc31)[C@H](C(=O)N1CCc3cc(OC)c(OC)cc3C1)[C@H]1C(=O)O[C@H](c3ccccc3)[C@H](c3ccccc3)N1[C@@H]2c1ccc(O)cc1`, 1.49.
In the case of `CCCCN1CC=CC23O[C@@H]4/C=C\CCC(C)OC(=O)C4[C@H]2C(=O)N(CCCCCO)[C@@H]3C1=O` (stereo not given in full) it was 1.03; in that of `C=CCN1C(=O)[C@@]2(O[C@@H](CCO)[C@H]([Si](C)(C)c3ccc(OC)cc3)[C@H]2C)c2cc(NC(=O)c3ccc(OC)cc3)ccc21`, 23.3 (active); in that of `CC(=O)n1cc(C(O)C2C=CC3C(=O)N(C)C(=O)C3N2Nc2ccccc2)c2ccccc21` (stereo not given), 1.11.
In the case of `Cc1ccc(C(C)CC(O)C2C=CC3C(=O)N(c4ccccc4)C(=O)C3N2Nc2ccc([N+](=O)[O-])cc2)o1` (stereo not given) it was 9.35 (active).
For `[N-]=[N+]=NCc1ccccc1[C@H]1OC(c2ccc(OCCCO)cc2)=N[C@@]1(Cc1ccccc1)C(=O)NCc1ccccc1`, the z-score was 27.6 (active).
In the case of `COc1ccc([Si](C)(C)[C@@H]2[C@@H](CCO)O[C@]3(C(=O)N(Cc4ccc(N5C(=O)COc6ccccc65)cc4)c4ccccc43)[C@H]2C)cc1` it was 3.9; in that of `CN(C)CCCNC(=O)[C@@]1(C)c2ccccc2C(=O)N(Cc2cc(F)cc(C(F)(F)F)c2)[C@H]1c1ccc(CO)cc1`, 2.41; in that of `C=C(COC)/C(=C/C[C@@H](OC(C)=O)c1ccc(OCCO)cc1)c1cc(C(=O)OC)ccc1OC`, 11.2 (active).
For the compound `CCCC[C@@H]1C[C@H]1[C@@H](NC(=O)c1ccco1)c1ccc(Cl)cc1`, the z-score is 4.34.
In the case of `CC1CC/C=C\[C@H]2OC34C=CCN(Cn5nnc6ccccc65)C(=O)[C@H]3N(C(CO)C(C)C)C(=O)[C@@H]4C2C(=O)O1` (stereo not given in full) it was 2.43; in that of `[N-]=[N+]=Nc1ccccc1[C@H]1OC(c2ccc(OCCCO)cc2)=N[C@@]1(Cc1ccccc1)C(=O)O`, 32 (active); in that of `O=C1C2C=CC(C(O)C(c3ccccc3)c3ccccc3)N(n3cnnc3)C2C(=O)N1Cc1ccccc1` (stereo not given), 2.36.
In the case of `CN1C(=O)C2C=CC(C(O)Cc3ccccc3)N(Nc3ccccc3)C2C1=O` (stereo not given) it was 1.15; in that of `NC(=O)[C@@H]1[C@H]2C(=O)O[C@H](c3ccccc3)[C@H](c3ccccc3)N2[C@H](c2ccc(O)cc2)[C@@]12C(=O)Nc1ccc(C#CC3(O)CCCCCC3)cc12`, 2.28.
Turning to `COCCOC(=O)N1C(=O)[C@@]2(c3cc(C#Cc4ccc(OC)cc4)ccc31)[C@H](C(=O)N1CCCCCCC1)[C@H]1C(=O)O[C@H](c3ccccc3)[C@H](c3ccccc3)N1[C@@H]2c1ccc(OCCO)cc1`, the z-score was 7.28.
In the case of `CCOC(=O)C[C@H]1[C@H](OC(=O)Cc2ccc3c(c2)OCO3)[C@@H](NC(=O)c2ccc(-c3ccccc3)cc2)c2cc(OCCCO)ccc2N1C(=O)Cc1ccc(OC)cc1` it was 25.4 (active); in that of `O=C1[C@H]2C=C(Br)[C@H](C[C@@H]2c2ccccc2)[C@@]12CO2`, 1.22; in that of `CCOC(=O)[C@H]1C/C=C/C[C@H](C(=O)OCC)C(=O)O[C@H]2[C@@H](OC)O[C@H](CO)[C@@H](OC(=O)Nc3ccc(C#N)cc3)[C@@H]2OC1=O`, 12.3 (active).
The figure for `COC(=O)C(CC#Cc1ccc2c(c1)[C@]1(C(=O)N2)[C@H](c2ccc(O)cc2)N2[C@H](c3ccccc3)[C@H](c3ccccc3)OC(=O)[C@H]2[C@@H]1C(=O)Nc1nc2ccccc2s1)C(=O)OC` is 1.11.
In the case of `COc1ccc(C(O)C2C=CC3C(=O)NC(=O)C3N2Nc2ccccn2)cc1` (stereo not given) it was 0.539.
As for `C#CCN(CC1=CCCCC1)[C@H](c1ccccc1Br)[C@@H](O)Cc1ccccc1`, the z-score was 3.02.
`CC(C)OC(=O)C=C1C[C@@H](c2ccccc2C(F)(F)F)O[C@@H](c2ccccc2C(F)(F)F)O1`: the z-score is 1.66.
In the case of `COCCCNC(=O)[C@@]1(Cc2ccccc2N=[N+]=[N-])N=C(c2ccc(OCCCO)cc2)O[C@H]1c1ccccc1N=[N+]=[N-]` it was 28.8 (active); in that of `O=C1C2C=CC(C(O)C3CCCCC3)N(Nc3ccc([N+](=O)[O-])cc3)C2C(=O)N1c1ccccc1` (stereo not given), 21.3 (active).
In the case of `COCC(=C=CC[C@@H](O)c1ccccc1OCCO)C[C@@H](O)c1cc(Cl)cc(Cl)c1O` it was 20.5 (active); in that of `O=C1c2ccccc2[C@](Cc2ccccc2I)(C(=O)NC2CC2)[C@H](c2ccc(CO)cc2)N1Cc1ccccc1`, 5.07.
In the case of `CCOC(=O)C[C@H]1[C@H](OC(=O)Cc2ccc3c(c2)OCO3)[C@@H](NC(=O)c2ccc3ccccc3c2)c2cc(OCCCO)ccc2N1C(=O)c1ccccc1` it was 4.03.
As for `C=CCNC(=O)[C@H]1[C@@H]2C(=O)O[C@@H](c3ccccc3)[C@@H](c3ccccc3)N2[C@@H](c2ccc(OCCO)cc2)[C@]12C(=O)N(C(=O)OCCOC)c1ccccc12`, the z-score was 5.52.
In the case of `CCOC(=O)C[C@H]1[C@H](OC(=O)Cc2ccc3c(c2)OCO3)[C@@H](NC(=O)c2ccc(-c3ccccc3)cc2)c2cc(OCCCO)ccc2N1C(=O)c1ccc2ccccc2n1` it was 8.44 (active); in that of `C=CCN1C(=O)[C@]2(O[C@H](CCO)[C@@H]([Si](C)(C)c3ccc(OC)cc3)[C@@H]2C)c2cc(N3C(=O)c4cccc5cccc3c45)ccc21`, 6.44.
